# Test results reported in PubChem BioAssay (NCATS).
# Several values for one entry are separate records, joined by “and”; a condition that tells them apart may be missing. Equal values may be shown once. Inconclusive results are not listed. Activity calls are given as the source filed them. Unless noted, calls follow the shape of the dose curve; as a rule, active = well fitted curve in the direction sought with a large enough effect; inconclusive = small, poorly fitted or top-dose-only effect, or another doubt; inactive = no such curve, though single readings can be large; an effect the other way counts as inactive or inconclusive.
# Experiments:
# [1] = target: Calcium and integrin-binding protein 1 (Homo sapiens) (UniProt Q99828); test: Primary qHTS for Identification of Calcium Integrin Binding Protein 1 (CIB1) Competitor (AID 1508620);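 also: GST tagged CIB1 binding a fluorescein labelled alphaIIb integrin peptide tracer; top concentration of the series differs between compounds; % is scaled to controls: 0 for no effect and ±100 for the full control effect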
# In short: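 Fluorescence polarization competition: GST-tagged CIB1 (1 uM final) preincubated with compound 15 min at room temperature, then FITC-labelled alphaIIb peptide (100 nM final) added. After 15 min at room temperature, polarization read at Ex 480/Em 540.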
# [2] = target: Cytochrome P450 2D6 (Homo sapiens) (UniProt P10635); test: Cytochrome P450 family 2 subfamily D member 6 (CYP2D6) small molecule antagonists: luciferase biochemical (cell-free) qHTS assay (AID 1645840; active = well fitted curve in the direction sought with a large enough effect in the repeat runs; an effect the other way counts as inactive or inconclusive; also: nearly all actives have a fitted effect of over 55% in size; also: potency is read from the fitted curve at half-maximal effect; as to activity change, negative = inhibition: % is scaled to controls: 0 for no effect and ±100 for the full control effect)
# In short: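 P450-Glo luminescent screen: recombinant CYP2D6 enzyme–proluciferin substrate mix preincubated with compound 10 min at room temperature, then NADPH regeneration added for 1 h at room temperature. Detection reagent added for 20 min; luciferin light read as relative luminescence units.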
# [3] = target: Cytochrome P450 2C9 (Homo sapiens) (UniProt P11712); test: Cytochrome P450 family 2 subfamily C member 9 (CYP2C9) small molecule antagonists: luciferase biochemical (cell-free) qHTS assay (AID 1645842; active = well fitted curve in the direction sought with a large enough effect in the repeat runs; an effect the other way counts as inactive or inconclusive; also: nearly all actives have a fitted effect of over 55% in size; also: potency is read from the fitted curve at half-maximal effect; as to activity change, negative = inhibition: % is scaled to controls: 0 for no effect and ±100 for the full control effect)
# In short: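 Luminescence, after 20 min with luciferin detection reagent, reflected CYP2C9 turnover during a 1 h NADPH-driven reaction at 37C. Enzyme-substrate mix contained 0.4% bovine serum albumin and was preincubated with compound 10 min at room temperature.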
# [4] = Primary qHTS for inhibitors of nuclear receptor binding SET domain protein 2 (NSD2) in an isogenic RCH-ACV NSD2 p.E1099K mutant (9B) (AID 1645876); also: nearly all actives have a fitted effect of over 70% in size; also: potency is read from the fitted curve at half-maximal effect
# [5] = Primary qHTS for inhibitors of nuclear receptor binding SET domain protein 2 (NSD2) in an RCH-ACV wild type WT cells (2C) (AID 1645877); also: nearly all actives have a fitted effect of over 70% in size; also: potency is read from the fitted curve at half-maximal effect
# [6] = target: N-terminal Xaa-Pro-Lys N-methyltransferase 1 (Homo sapiens) (UniProt Q9BV86); test: Confirmatory qHTS for Inhibitors of N-terminal methyltransferase 1 (NTMT1): MTaseGlo Assay (AID 1645874); also: potency is read from the fitted curve at half-maximal effect; nearly all actives have a fitted effect of over 65% in size
# In short: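 Compounds are incubated with 125 nM NTMT1 and 100 uM SAM for 15 min before the SPKRIA peptide (1 uM) starts a 30 min room-temperature methylation. SAH is measured by coupled luciferase luminescence and curves fitted to a Hill equation.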
# [7] = target: Catechol O-methyltransferase (Homo sapiens) (UniProt P21964); test: Confirmatory Screen for Target Class Profiling of Small Molecule Inhibitors of Methyltransferases (AID 1745852); conditions: MTase-Glo luminescence, SAH detection, recombinant enzyme; measured here: COMT max response; stronger effect = lower value; as to activity change, negative = inhibition: % is scaled to controls: 0 for no effect and ±100 for the full control effect
# [8] = target: Guanidinoacetate N-methyltransferase (Homo sapiens) (UniProt Q14353); test: as above; conditions: activity change, negative = inhibition: at 57.3 µM (top of the series) unless noted
# [9] = target: Nicotinamide N-methyltransferase (Homo sapiens) (UniProt P40261); test: as above; conditions: MTase-Glo luminescence, SAH detection, recombinant enzyme; measured here: NNMT max response; stronger effect = lower value
# [10] = target: Phenylethanolamine N-methyltransferase (Homo sapiens) (UniProt P11086); test: as above; conditions: MTase-Glo luminescence, SAH detection, recombinant enzyme; measured here: PNMT max response; stronger effect = lower value
# Sequence of Phenylethanolamine N-methyltransferase (Homo sapiens) (P11086 whole entry, looked up): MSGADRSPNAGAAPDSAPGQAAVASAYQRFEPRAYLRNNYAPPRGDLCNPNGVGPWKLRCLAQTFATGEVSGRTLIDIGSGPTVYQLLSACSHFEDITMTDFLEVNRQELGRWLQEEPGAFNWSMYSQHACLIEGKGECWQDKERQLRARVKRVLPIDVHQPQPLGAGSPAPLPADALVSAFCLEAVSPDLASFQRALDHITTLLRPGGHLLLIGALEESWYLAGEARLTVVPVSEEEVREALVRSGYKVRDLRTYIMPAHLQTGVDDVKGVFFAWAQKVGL
# Sequence of Cytochrome P450 2D6 (Homo sapiens) (P10635 whole entry, looked up): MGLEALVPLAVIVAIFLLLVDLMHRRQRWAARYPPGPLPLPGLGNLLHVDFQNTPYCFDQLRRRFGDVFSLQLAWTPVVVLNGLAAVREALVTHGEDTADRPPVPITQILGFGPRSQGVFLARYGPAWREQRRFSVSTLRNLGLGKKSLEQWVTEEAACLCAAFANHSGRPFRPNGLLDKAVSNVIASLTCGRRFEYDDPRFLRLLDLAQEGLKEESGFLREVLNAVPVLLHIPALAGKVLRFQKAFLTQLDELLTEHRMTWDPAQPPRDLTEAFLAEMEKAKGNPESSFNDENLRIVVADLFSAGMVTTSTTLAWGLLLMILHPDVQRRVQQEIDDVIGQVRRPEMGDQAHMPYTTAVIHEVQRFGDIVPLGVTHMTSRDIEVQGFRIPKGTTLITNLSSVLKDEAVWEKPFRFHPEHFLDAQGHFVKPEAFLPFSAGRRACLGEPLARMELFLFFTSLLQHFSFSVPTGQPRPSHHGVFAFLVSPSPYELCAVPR
# Sequence of Cytochrome P450 2C9 (Homo sapiens) (P11712 whole entry, looked up): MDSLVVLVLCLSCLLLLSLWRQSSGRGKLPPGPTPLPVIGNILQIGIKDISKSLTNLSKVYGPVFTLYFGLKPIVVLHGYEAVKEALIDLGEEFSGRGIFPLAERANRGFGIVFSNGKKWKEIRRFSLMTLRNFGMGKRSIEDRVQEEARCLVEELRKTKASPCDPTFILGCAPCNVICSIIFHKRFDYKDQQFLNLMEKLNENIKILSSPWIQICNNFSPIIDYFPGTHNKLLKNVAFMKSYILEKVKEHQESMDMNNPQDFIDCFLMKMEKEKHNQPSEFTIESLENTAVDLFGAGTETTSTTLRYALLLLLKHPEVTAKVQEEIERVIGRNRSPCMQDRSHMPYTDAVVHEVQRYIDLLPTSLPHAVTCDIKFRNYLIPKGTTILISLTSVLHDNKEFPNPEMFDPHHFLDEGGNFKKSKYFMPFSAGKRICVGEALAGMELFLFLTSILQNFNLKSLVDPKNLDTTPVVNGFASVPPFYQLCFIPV
# Sequence of Calcium and integrin-binding protein 1 (Homo sapiens) (Q99828 whole entry, looked up): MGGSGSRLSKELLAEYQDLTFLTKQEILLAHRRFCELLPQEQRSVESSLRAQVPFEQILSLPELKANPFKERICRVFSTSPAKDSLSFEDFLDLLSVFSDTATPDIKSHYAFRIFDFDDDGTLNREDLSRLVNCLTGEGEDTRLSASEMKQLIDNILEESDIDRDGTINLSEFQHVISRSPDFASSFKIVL
# Sequence of N-terminal Xaa-Pro-Lys N-methyltransferase 1 (Homo sapiens) (Q9BV86 whole entry, looked up): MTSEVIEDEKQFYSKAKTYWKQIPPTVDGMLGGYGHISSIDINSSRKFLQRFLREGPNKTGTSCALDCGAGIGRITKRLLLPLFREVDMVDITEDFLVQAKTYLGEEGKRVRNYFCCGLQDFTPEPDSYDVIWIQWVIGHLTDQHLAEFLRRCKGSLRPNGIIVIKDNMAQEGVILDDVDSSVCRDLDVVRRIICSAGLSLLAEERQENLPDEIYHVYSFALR
# Sequence of Catechol O-methyltransferase (Homo sapiens) (P21964 whole entry, looked up): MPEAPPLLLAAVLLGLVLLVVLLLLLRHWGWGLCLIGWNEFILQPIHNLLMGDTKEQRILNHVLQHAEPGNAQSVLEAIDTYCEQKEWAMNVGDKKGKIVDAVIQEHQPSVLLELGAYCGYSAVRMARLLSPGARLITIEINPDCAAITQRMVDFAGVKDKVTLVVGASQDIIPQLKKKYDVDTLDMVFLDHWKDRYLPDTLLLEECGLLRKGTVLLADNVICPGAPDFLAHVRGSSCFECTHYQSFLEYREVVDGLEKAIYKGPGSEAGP
# Sequence of Nicotinamide N-methyltransferase (Homo sapiens) (P40261 whole entry, looked up): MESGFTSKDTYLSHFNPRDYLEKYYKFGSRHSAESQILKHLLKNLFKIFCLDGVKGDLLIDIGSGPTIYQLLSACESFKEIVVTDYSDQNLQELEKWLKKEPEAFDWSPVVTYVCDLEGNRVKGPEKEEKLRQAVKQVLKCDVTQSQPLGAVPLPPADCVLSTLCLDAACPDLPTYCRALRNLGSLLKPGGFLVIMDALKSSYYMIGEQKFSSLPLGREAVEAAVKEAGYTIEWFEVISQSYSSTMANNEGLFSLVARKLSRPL
Compound,Potency [1],Potency [2],Potency [3],Potency [4],Potency [5],Potency [6],activity [7] [%],"activity change, negative = inhibition [8] [%]",activity [9] [%],activity [10] [%]
CC(C)(F)C[C@@H](N[C@@H](c1ccc(-c2ccc(S(C)(=O)=O)cc2)cc1)C(F)(F)F)C(=O)NC1(C#N)CC1,inactive,2.68 µM (active),19 µM (active),inactive,inactive,,,,,
CN[C@H](C(=O)N[C@H](C(=O)N(C)[C@H](/C=C(\C)C(=O)O)C(C)C)C(C)(C)C)C(C)(C)c1ccccc1,inactive,inactive,inactive,inactive,inactive,,,,,
COc1ccc(-c2ccc3c(N4CCOCC4)nc(N4CC(C)OC(C)C4)nc3n2)cc1CO (stereo unspecified),inactive,inactive,6.74 µM (active),0.205 µM (active),0.291 µM (active),,,,,
O=C(c1cn(Cc2cncn2Cc2ccc(Br)cc2)cc1-c1cccc2ccccc12)N1CCOCC1,inactive,10.7 µM (active),1.69 µM (active),1.83 µM (active),,,,,,
COc1ccc(Oc2cc(C)c(-c3csc(NC(=O)c4ccncc4)n3)c(C)c2)cc1,inactive,3.01 µM (active),4.77 µM (active),0.163 µM (active),0.916 µM (active),,,,,
CC(C)(C#N)c1ccc(N2C(=O)OCc3cnc4ccc(-c5cnc6ccccc6c5)cc4c32)cc1,inactive,inactive,2.68 µM (active),0.728 µM (active),0.817 µM (active),,,,,
Cn1cc(-c2ccc3nnc(Sc4ccc5nn(C)cc5c4)n3n2)cn1,inactive,inactive,4.77 µM (active),inactive,,,,,,
O=C(CC(c1ccccc1)c1ccccc1)N1CCN(C(c2ccccc2)c2ccccc2)CC1,inactive,inactive,4.77 µM (active),7.28 µM (active),8.17 µM (active),,,,,
CN(C)C/C=C/C(=O)Nc1cc2c(Nc3ccc(F)c(Cl)c3)ncnc2cc1OC1CCOC1 (stereo unspecified),inactive,inactive,15.1 µM (active),2.3 µM (active),2.3 µM (active),20 µM (active),,,,
Cn1c2ccc(F)cc2c2c(C(=O)N3CCCC3)cn(-c3ccccc3)c(=O)c21,inactive,inactive,1.51 µM (active),inactive,inactive,,,,,
CC(C)[C@@H](CS(=O)(=O)C(C)C)N1C(=O)[C@@](C)(CC(=O)O)C[C@H](c2cccc(Cl)c2)[C@H]1c1ccc(Cl)cc1,inactive,inactive,15.1 µM (active),1.15 µM (active) and 833 nM (active),,,,,,
COc1cc(N2CCOCC2)ccc1Nc1ncc(Cl)c(Nc2ccccc2NS(C)(=O)=O)n1,inactive,15.1 µM (active),inactive,1.15 µM (active),1.83 µM (active),,,,,
O=C(O)[C@@H]1C[C@H]2C[C@@H](CCc3nn[nH]n3)CC[C@H]2CN1,inactive,inactive,inactive,inactive,inactive,,,,,
O=C(O)c1ccccc1NC(=O)N1CCC(c2ccccc2C(F)(F)F)CC1,inactive,inactive,0.849 µM (active),inactive,inactive,,,,,
Cc1cccc(C)c1OCc1cc(C(=O)N2CCC(c3ccncc3)CC2)no1,inactive,1.2 µM (active),0.338 µM (active),10.3 µM (active),,,,,,
O=C1CC2(CCCC2)[C@H](O)C(=O)N1CCCCN1CCN(c2ncccn2)CC1,inactive,12 µM (active),10.7 µM (active),inactive,inactive,,,,,
Cc1cccc(/C=N/Nc2cc(N3CCOCC3)n3nc(-c4ccncc4)cc3n2)c1,inactive,3.79 µM (active),1.34 µM (active),0.578 µM (active),0.515 µM (active),,,,,
COc1cc2c(NC3CCN(CC4CCCCC4)CC3)nc(N3CCCN(C(C)C)CC3)nc2cc1OCCCN1CCCCC1,inactive,12 µM (active),inactive,2.58 µM (active) and 5.25 µM (active),2.3 µM (active) and 3.32 µM (active),34.5 µM (active),-7.99,-0.195,-18.7,-1.55
COCCOc1ccc(N2CCN(CCn3ncc4c3nc(N)n3nc(-c5ccco5)nc43)CC2)cc1,inactive,inactive,inactive,inactive,inactive,,,,,
N#CC(c1ccnc(OCc2ccc(CN3CCOCC3)cc2)n1)c1nc2ccccc2s1 (stereo unspecified),inactive,inactive,10.7 µM (active),inactive,,,,,,
NCc1ccc(Nc2ncc(F)c(Nc3ccccc3)n2)cc1,inactive,15.1 µM (active),6.74 µM (active),3.25 µM (active),4.09 µM (active),,,,,
CC(C)C(CO)Nc1nc(Nc2cc(N)cc(Cl)c2)c2ncn(C(C)C)c2n1 (stereo unspecified),inactive,23.9 µM (active),0.536 µM (active),6.49 µM (active),6.49 µM (active),,,,,
